# PubChem BioAssay AID492950 (Southern Research Specialized Biocontainment Screening …, 2010)
# Measured potencies and affinities stand elsewhere. Activity calls are given as the source filed them. How the calls were made is not given here.
# Assay: mammalian cell cytotoxicity, dose response, cytotoxicity control (AID 492950)
# Settings: cytotoxicity counter-screen; series mostly up to 40 µM
row,Compound,outcome
1,C/C(=N/NC(=O)Cc1cc(=O)[nH][nH]1)c1ccc([N+](=O)[O-])cc1,inactive
2,Fc1ccc(Nc2nc(Oc3ccccc3F)nc(N3CCCC3)n2)cc1,inactive
3,CCCc1c(-c2ccc(O)cc2)nn(-c2ccc(O)cc2)c1-c1ccc(O)cc1,inactive
4,CCOc1ccc(-c2[nH]nc3c2C(c2ccc(O)cc2)C(C#N)=C(N)O3)cc1 (stereo not drawn),inactive
5,COc1cccc(-c2[nH]nc3c2C(c2ccsc2)C(C#N)=C(N)O3)c1 (stereo not drawn),inactive
6,Cn1c(O)c(C2=NN(C(=O)CCl)C(c3ccccc3)C2)c(=O)n(C)c1=O (stereo not drawn),inactive
7,CC(=O)Nc1cc(OC(=O)c2ccco2)cc(OC(=O)c2ccco2)c1,inactive
8,O=C(CSc1nnc(-c2ccccc2Cl)o1)Oc1ccc(Br)cc1,inactive
9,Cc1ccc(C2C(C#N)=C(N)Oc3n[nH]c(-c4cccs4)c32)cc1 (stereo not drawn),inactive
10,COc1ccc(N(C(=O)COc2cccc(C)c2)S(=O)(=O)c2ccc(C)cc2)cc1,inactive
11,Cc1ccc(SCC2=NNC(=O)C2)cc1,inactive
12,O=C1NC2=C(CCc3ccccc32)C(c2ccccc2)N1 (stereo not drawn),inactive
13,O=C(CSCc1cc(=O)[nH][nH]1)Nc1ccc(F)cc1,inactive
14,O=c1cc(-c2ccc(Cl)c(Cl)c2)[nH][nH]1,inactive
15,Cc1[nH]n(-c2ccccc2)c(=O)c1C(c1cccc([N+](=O)[O-])c1)c1c(C)[nH]n(-c2ccccc2)c1=O,inactive
16,Cc1ccc(-c2cc(=O)[nH][nH]2)c(C)c1,inactive
17,O=C(Cc1cc(=O)[nH][nH]1)N/N=C/c1c(Cl)cccc1Cl,inactive
18,COC(=O)C(C#N)C(c1cccnc1)c1c(C)[nH][nH]c1=O (stereo not drawn),inactive
